Screening results: PubChem, several laboratories
KKLEB cytotox = reduces viability of KKLEB cystic fibrosis airway cells | 0.36% of 360,000 active | activity change (cytotoxicity), % at 5 µM | KKLEB CF airway cells viability, ATPlite luminescence, overnight; active compounds read low; cells stimulated with P. aeruginosa culture filtrate;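 active = corrected activity change at or below -50% at 5 µM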
HIF-2a inh = inhibitors of HIF-2a. 786-0 RCC cells HIF-2a reporter, luciferase luminescence, overnight. inhibition, % at 18.8 µM. 0.72% of 360,000 active. AID 624352;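 active = inhibition of the luminescence signal of 40% or more relative to plate controls, in a single-dose primary screen at 18.75 µM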
MITF TRPM1 inh = reduces MITF-dependent TRPM1 promoter luciferase signal; inhibition, % at 12.5 µM; AID 488899; 0.83% of 330,000 active; SK-MEL-5 TRPM1 promoter luciferase, 24 h;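 active = mean inhibition across replicates of 60% or more, whatever share of single replicates reaches that level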
CHOP inh = blocks CHOP induction under ER stress | 3.8% of 220,000 active | CHO-K1 CHOP-promoter luciferase, tunicamycin-induced, 15-18 h | inhibition, % at 10 µM;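 active = compounds that reduced the stress-induced luciferase reporter signal by more than about 70% of percent inhibition, limit read from the data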
CF NFkB inh = blocks PAF-induced NF-kB reporter in cystic fibrosis cells; 0.86% of 360,000 active; AID 588850; KKLEB NF-kB-GFP reporter, GFP fluorescence overnight; inhibition, % at 5 µM;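 active = at least 50% inhibition at 5 µM, scaled per plate between neutral and stimulator controls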;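 also: PAF is a Pseudomonas aeruginosa culture filtrate used as stimulus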
Peg3 promoter = reduces Peg3 promoter-driven luciferase expression in HeLa; HeLa PEG-Prom luciferase reporter, luminescence, overnight; AID 588405; 1.7% of 360,000 active; inhibition, % at 20 µM;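 active = inhibition of at least 50% at 20 µM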
CHOP inh conf = confirmation of CHOP induction inhibitors | 45% of 2,100 active | inhibition, % at 10 µM | shares compounds with CHOP inh | CHO-CHOP promoter luciferase reporter, tunicamycin-induced, luminescence;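 active = mean of three repeat readings of reporter signal inhibition above a set limit, cut at about 70% in these data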
Hits are given with their value; n = inactive; x = no result shown. Compounds with a hit are over-represented: about 4.3% of the library has one in this group of screens.

SMILES | KKLEB cytotox | HIF-2a inh | MITF TRPM1 inh | CHOP inh | CF NFkB inh | Peg3 promoter | CHOP inh conf
COc1ccccc1-c1cn[nH]c1-c1ccc(OCc2ccc([N+](=O)[O-])cc2)cc1O | n | n | n | 99 | n | n | n
COc1ccc(OC)c(NC(=O)COc2cc(O)c3c(c2)OC(C)(C)CC3=O)c1 | n | n | x | x | n | n | x
Cc1ccc(SCCNC(=S)Nc2ccccc2)cc1 | n | n | n | n | n | n | x
COc1ccc(-c2cn[nH]c2-c2ccc(OCc3ccccc3)cc2O)cc1OC | n | n | n | n | n | n | x
CC1CCCC(NCC(O)COC(c2ccc(F)cc2)c2ccc(F)cc2)C1C (configuration not stated) | n | n | 85.5 | 103.0 | n | 104.3 | 110.9
COc1ccc(-c2ccc(CN3C(CC(C)C)C(=O)N(Cc4cn(Cc5ccco5)nn4)CCS3(=O)=O)cc2)cc1OC (configuration not stated) | n | n | x | x | n | n | x
NC(=O)c1ccc(C(F)(F)F)n(Cc2ccc(Cl)cc2)c1=O | n | n | n | 97.4 | n | n | 82.3
O=C(COC(=O)c1cccc(NC(=O)c2ccco2)c1)c1ccc(Br)cc1 | n | n | n | 105.3 | n | n | n
COc1ccc(CCN2C(=O)c3cccc4cccc(c34)C2=O)cc1OC | n | n | n | n | n | n | x
COc1cc(OC)cc(-c2nc3ccccc3c(=O)n2OC(=O)c2ccc(Br)cc2)c1 | n | n | n | 106 | n | n | 112
Cc1ccc(/C=N/N2C(=S)SC(C)(C)C2N(O)C(=O)Nc2ccc([N+](=O)[O-])cc2)cc1 (configuration not stated) | n | n | n | 103 | n | n | 78
COc1ccc(CN2CCN(Cc3c[nH]c4ccccc34)CC2)cc1OC | n | n | x | x | n | n | x
O=C(N/N=C/c1cccc(Cl)c1)c1c(O)c2c([nH]c1=O)CCCC2 | n | n | n | 98.0 | n | n | n
O=C(COc1ccc(Cl)cc1)NNC(=O)c1ccccc1C(=O)O | n | n | n | x | n | n | x
CCCCN1C(=O)C2(NNc3ccccc3O2)c2ccccc21 (configuration not stated) | n | n | n | 102.8 | n | n | n
Cc1ccc(C)c(OCC(=O)Nc2nonc2NC(=O)COc2cc(C)ccc2C)c1 | n | n | n | 101 | n | n | n
COc1ccc(NC(=O)c2ccco2)cc1NC(=O)c1ccco1 | n | n | n | n | n | n | x
O=C(Nc1nnc(COc2ccc(F)cc2)s1)Nc1ccccc1F | n | n | x | 99.2 | n | n | n
COc1ccc(C(=O)N2CCN(Cc3ccccc3C(F)(F)F)CC2)cc1 | n | n | n | x | n | n | x
CC(C)CN(C(=O)COC(=O)c1cccs1)c1c(N)n(Cc2ccccc2)c(=O)[nH]c1=O | n | n | x | x | n | n | x
CN1CCN(C(=O)c2ccc(-c3cnc4cccnn34)cc2)CC1 | n | n | x | x | n | n | x
Cc1ccc(O)c(C2=Nc3ccccc3N=C(c3ccc([N+](=O)[O-])cc3)C2)c1 | n | n | n | n | n | n | x
O=C(COC(=O)/C=C/C(=O)OCC(=O)NC12CC3CC(CC(C3)C1)C2)NC12CC3CC(CC(C3)C1)C2 | n | n | 76.0 | 104.8 | n | 102.7 | n
Oc1[nH]c2ccccc2c1N=Nc1ccccc1 | n | n | n | n | n | n | x
CC(C)Cn1c(=O)c2ccccc2c2ccccc2c1=O | n | n | n | 103 | n | n | n
SMILES | KKLEB cytotox | HIF-2a inh | MITF TRPM1 inh | CHOP inh | CF NFkB inh | Peg3 promoter | CHOP inh conf
Cc1[nH]c2ccccc2c1/C=N/NC(=O)C1CC1(c1ccccc1)c1ccccc1 (configuration not stated) | n | n | n | 106.1 | n | n | 100.9
CN(c1ccccc1)C1CCCCC1NS(=O)(=O)c1ccc(Cl)cc1 (configuration not stated) | n | n | n | 96.2 | n | n | n
O=C(NCCNC(=O)c1cc(OCC(F)(F)F)ccc1OCC(F)(F)F)Nc1cccc(C(F)(F)F)c1 | n | n | n | 104 | n | n | 101
COc1ccc(NC(=O)/C(Cl)=C(/Cl)S(=O)Cc2ccccc2Cl)cn1 (configuration not stated) | x | x | 97.6 | 109.7 | x | x | 119.7
CCOC(=O)c1c(-c2ccccc2)oc2ccc(OC(C)C(=O)O)cc12 (configuration not stated) | n | n | n | n | n | n | x
Cc1ccc(S(=O)(=O)Nc2ccc(NC(=O)Nc3cccc(C(F)(F)F)c3)cc2)cc1 | n | n | n | 99 | n | 96 | 116
